From PubChem BioAssay (NCI)
Compounds without any hit were thinned out: in the full panel of roughly 83,000, 20% have a hit.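 Single-concentration screen, 48 h exposure, 96-well plates. Endpoint: percent growth. Below 10 = active.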 Calls of active or inactive are those of the source.

Assays:
Assay in all cases: NCI-60 one-dose screen, 48 h (100 = growth as untreated, 0 = no growth, -100 = all killed)
Settings in all cases: 10 µM unless noted
HCT-15 colon = system: HCT-15 colon
HT29 colon = system: HT29 colon
SNB-75 CNS = system: SNB-75 CNS
SNB-19 CNS = system: SNB-19 CNS
U251 CNS = system: U251 CNS
PC-3 prostate = system: PC-3 prostate
SK-MEL-5 melanoma = system: SK-MEL-5 melanoma
UACC-62 melanoma = system: UACC-62 melanoma
LOX IMVI melanoma = system: LOX IMVI melanoma
SK-MEL-28 melanoma = system: SK-MEL-28 melanoma
SK-MEL-2 melanoma = system: SK-MEL-2 melanoma
EKVX NSCLC = system: EKVX NSCLC
SN12C renal = system: SN12C renal
UO-31 renal = system: UO-31 renal
TK-10 renal = system: TK-10 renal
ACHN renal = system: ACHN renal
CAKI-1 renal = system: CAKI-1 renal
A498 renal = system: A498 renal
CCRF-CEM leukemia = system: CCRF-CEM leukemia
MOLT-4 leukemia = system: MOLT-4 leukemia

Measured: growth

Cn1cc(-c2csc(-c3cn(CCCN4CCOCC4)c4ccc(F)cc34)n2)c2cccnc21
inactive: HCT-15 colon 27.1% | SNB-75 CNS 87.1% | SNB-19 CNS 77.1% | U251 CNS 51.1% | PC-3 prostate 29.6% | SK-MEL-5 melanoma 25.1% | UACC-62 melanoma 72.2% | LOX IMVI melanoma 26.6% | SK-MEL-28 melanoma 77.5% | SK-MEL-2 melanoma 86.3% | EKVX NSCLC 63% | SN12C renal 78.5% | UO-31 renal 50.2% | TK-10 renal 75.1% | ACHN renal 63.8% | CAKI-1 renal 79% | A498 renal 36.1% | CCRF-CEM leukemia 36.4% | MOLT-4 leukemia 32.1%
active: HT29 colon 1.97%

Cc1ccc(C)c2c1sc1nc(N3CCOCC3)c(C#N)c(=O)n12
inactive: HCT-15 colon 102% | HT29 colon 97.2% | SNB-75 CNS 53.2% | SNB-19 CNS 96.3% | U251 CNS 58.9% | PC-3 prostate 18.5% | SK-MEL-5 melanoma 88.5% | UACC-62 melanoma 90.2% | LOX IMVI melanoma 67% | SK-MEL-28 melanoma 103% | SK-MEL-2 melanoma 110% | EKVX NSCLC 80.2% | SN12C renal 104% | UO-31 renal 74.9% | TK-10 renal 154% | ACHN renal 105% | CAKI-1 renal 105% | A498 renal 75.7% | CCRF-CEM leukemia 83.1% | MOLT-4 leukemia 110%

COc1cc2c(c(OC)c1OC)C(=O)CC(c1cccc(C(=O)Nc3ccc(C#N)cc3)c1)O2 (stereo not given)
inactive: HCT-15 colon 63% | HT29 colon 86.4% | SNB-75 CNS 74.8% | SNB-19 CNS 89.5% | U251 CNS 94.7% | PC-3 prostate 39.2% | SK-MEL-5 melanoma 37.5% | UACC-62 melanoma 34.8% | LOX IMVI melanoma 79.6% | SK-MEL-28 melanoma 95.6% | SK-MEL-2 melanoma 74.6% | EKVX NSCLC 80.2% | SN12C renal 72.1% | UO-31 renal 52% | TK-10 renal 92.3% | ACHN renal 79.4% | CAKI-1 renal 71.6% | A498 renal 72.1% | CCRF-CEM leukemia 25% | MOLT-4 leukemia 20%

CCOC(=O)C/C(=N\Nc1cc(=O)[nH]c2ccc(C)cc12)C(=O)OCC
active: CCRF-CEM leukemia -57.2%
inactive: HCT-15 colon 103% | HT29 colon 112% | SNB-75 CNS 94.7% | SNB-19 CNS 97.8% | U251 CNS 103% | PC-3 prostate 91.4% | SK-MEL-5 melanoma 96.8% | UACC-62 melanoma 91.1% | LOX IMVI melanoma 102% | SK-MEL-28 melanoma 99.3% | SK-MEL-2 melanoma 108% | EKVX NSCLC 109% | SN12C renal 101% | UO-31 renal 86.7% | TK-10 renal 101% | ACHN renal 99% | CAKI-1 renal 94.6% | A498 renal 112% | MOLT-4 leukemia 18.3%

NS(=O)(=O)c1ccc(C(=O)N=Nc2c(O)[nH]c3ccc(Cl)cc23)cc1
inactive: HCT-15 colon 99.4% | HT29 colon 99.7% | SNB-75 CNS 89% | SNB-19 CNS 91.3% | U251 CNS 99.7% | PC-3 prostate 97.4% | SK-MEL-5 melanoma 103% | UACC-62 melanoma 105% | LOX IMVI melanoma 102% | SK-MEL-28 melanoma 114% | SK-MEL-2 melanoma 105% | EKVX NSCLC 95.8% | SN12C renal 94.9% | UO-31 renal 83.8% | TK-10 renal 115% | ACHN renal 107% | CAKI-1 renal 92.6% | A498 renal 75.3% | CCRF-CEM leukemia 99.7% | MOLT-4 leukemia 107%

O=S(=O)(Nc1ccc2ccccc2c1)c1ccc(-c2cnc(C3CC3)o2)cc1
inactive: HCT-15 colon 31.5% | HT29 colon 14.8% | SNB-19 CNS 35.8% | U251 CNS 23.6% | PC-3 prostate 23.4% | SK-MEL-5 melanoma 28.2% | UACC-62 melanoma 32.1% | LOX IMVI melanoma 56.9% | SK-MEL-28 melanoma 64.9% | SK-MEL-2 melanoma 40.2% | EKVX NSCLC 41.9% | SN12C renal 44.9% | UO-31 renal 42.5% | TK-10 renal 61.9% | ACHN renal 36.2% | CAKI-1 renal 28.9% | CCRF-CEM leukemia 10.7% | MOLT-4 leukemia 20.2%
active: SNB-75 CNS -1.76% | A498 renal 3.93%

Oc1nc(NCc2ccccc2)sc1/C=C1\C=Nc2ncccc21
inactive: HCT-15 colon 67.4% | HT29 colon 57.9% | SNB-75 CNS 37.3% | SNB-19 CNS 63.3% | U251 CNS 51.1% | PC-3 prostate 71.3% | SK-MEL-5 melanoma 70% | UACC-62 melanoma 69.7% | LOX IMVI melanoma 52.1% | SK-MEL-28 melanoma 69.2% | SK-MEL-2 melanoma 72.9% | EKVX NSCLC 73.7% | SN12C renal 72.8% | UO-31 renal 84.8% | TK-10 renal 64.4% | ACHN renal 29.2% | CAKI-1 renal 74.6% | A498 renal 63.4% | CCRF-CEM leukemia 49.6% | MOLT-4 leukemia 52.4%

CC1=C2CC/C(C)=C/CC[C@]3(C)O[C@H]3CC/C(C)=C/[C@H]2OC1
inactive: HCT-15 colon 97.9% | HT29 colon 94.7% | SNB-75 CNS 86.6% | SNB-19 CNS 98.5% | U251 CNS 94.7% | PC-3 prostate 87.5% | SK-MEL-5 melanoma 108% | UACC-62 melanoma 92.1% | LOX IMVI melanoma 101% | SK-MEL-28 melanoma 96.5% | SK-MEL-2 melanoma 92.6% | EKVX NSCLC 103% | SN12C renal 95.5% | UO-31 renal 84.7% | TK-10 renal 100% | ACHN renal 90.9% | CAKI-1 renal 87% | A498 renal 97% | CCRF-CEM leukemia 84.9% | MOLT-4 leukemia 86.5%

O=C1O[C@@H](c2ccccc2Cl)[C@@H]2c3cc4c(cc3CCN12)OCO4
inactive: HCT-15 colon 101% | HT29 colon 86.4% | SNB-75 CNS 91.7% | SNB-19 CNS 99.4% | U251 CNS 86% | PC-3 prostate 87.7% | SK-MEL-5 melanoma 96.6% | UACC-62 melanoma 78.7% | LOX IMVI melanoma 99.5% | SK-MEL-28 melanoma 118% | SK-MEL-2 melanoma 91.7% | EKVX NSCLC 101% | SN12C renal 103% | UO-31 renal 74.6% | TK-10 renal 89.1% | ACHN renal 105% | CAKI-1 renal 105% | A498 renal 82.8% | CCRF-CEM leukemia 105% | MOLT-4 leukemia 90.5%

O=S(=O)(NCCNc1nccc(-c2c(-c3ccc(F)c(O)c3)nc3sccn23)n1)c1ccc(Cl)cc1
active: SK-MEL-5 melanoma -18.5% | UACC-62 melanoma -1.12% | SK-MEL-2 melanoma -31.6% | MOLT-4 leukemia 1.03%
inactive: HCT-15 colon 27% | HT29 colon 17.5% | SNB-75 CNS 50.2% | SNB-19 CNS 46.1% | U251 CNS 41.6% | PC-3 prostate 17% | LOX IMVI melanoma 29.6% | SK-MEL-28 melanoma 47.6% | EKVX NSCLC 36.6% | SN12C renal 26.3% | UO-31 renal 11.6% | TK-10 renal 44.8% | ACHN renal 19.8% | CAKI-1 renal 19.5% | A498 renal 30.8% | CCRF-CEM leukemia 14.2%

COc1ccc2c(O)c(/C=C3\N=Nc4ncccc43)oc2c1C[C@@H]1CCNC[C@H]1F
active: HCT-15 colon -1.3% | HT29 colon 5.21% | SNB-75 CNS -57.3% | SNB-19 CNS 1.93% | U251 CNS -84.7% | PC-3 prostate -29.1% | SK-MEL-5 melanoma 5.56% | UACC-62 melanoma -33.2% | LOX IMVI melanoma -93% | SK-MEL-28 melanoma 5.44% | SK-MEL-2 melanoma -17.9% | EKVX NSCLC -5.63% | SN12C renal -28.2% | UO-31 renal -14.5% | TK-10 renal -2.3% | ACHN renal -52.7% | CAKI-1 renal 1.53% | A498 renal -32.1% | CCRF-CEM leukemia -17.4% | MOLT-4 leukemia -9.39%

COc1ccc(Nc2ncc(I)c(NCCCNC(=O)C3CCC3)n2)cc1
inactive: HT29 colon 12.5% | SNB-75 CNS 39.4% | SNB-19 CNS 24.5% | PC-3 prostate 23.8% | SK-MEL-5 melanoma 23.3% | UACC-62 melanoma 22.9% | SK-MEL-28 melanoma 43.4% | SK-MEL-2 melanoma 35.5% | EKVX NSCLC 21.9% | SN12C renal 19.8% | MOLT-4 leukemia 10.5%
active: HCT-15 colon -18.8% | U251 CNS 2.43% | LOX IMVI melanoma -11.3% | UO-31 renal -94.1% | TK-10 renal -14.5% | ACHN renal -21% | CAKI-1 renal 0.394% | A498 renal -51.4% | CCRF-CEM leukemia 2.24%

N#C/C(=C\c1ccc(-c2cccc(Cl)c2)o1)C(=O)Nc1ncc(Cc2ccc(Cl)cc2)s1
active: SNB-75 CNS -3.05%
inactive: HCT-15 colon 57.6% | HT29 colon 70.5% | SNB-19 CNS 77.4% | U251 CNS 16.9% | PC-3 prostate 39.5% | SK-MEL-5 melanoma 89.9% | UACC-62 melanoma 43% | LOX IMVI melanoma 52.5% | SK-MEL-28 melanoma 66.8% | SK-MEL-2 melanoma 97.2% | EKVX NSCLC 69.4% | SN12C renal 35.9% | UO-31 renal 23.7% | TK-10 renal 69.9% | ACHN renal 31.4% | CAKI-1 renal 51.6% | A498 renal 74.1% | CCRF-CEM leukemia 43.6% | MOLT-4 leukemia 87.1%

CCN(CC)C(=O)C1=C(C)NC(=O)NC1c1ccc2c(c1)OCO2 (stereo not given)
inactive: HCT-15 colon 105% | HT29 colon 107% | SNB-75 CNS 93.3% | SNB-19 CNS 96.2% | U251 CNS 102% | PC-3 prostate 98.5% | SK-MEL-5 melanoma 101% | UACC-62 melanoma 102% | LOX IMVI melanoma 95.6% | SK-MEL-28 melanoma 115% | SK-MEL-2 melanoma 108% | EKVX NSCLC 99% | SN12C renal 107% | UO-31 renal 81.4% | TK-10 renal 100% | ACHN renal 103% | CAKI-1 renal 93.1% | A498 renal 111% | CCRF-CEM leukemia 104% | MOLT-4 leukemia 104%

C/C(=N\Nc1ccccc1)c1ccc(NC2=CC(=O)c3ccccc3C2=O)cc1
inactive: HCT-15 colon 31.9% | HT29 colon 75.3% | SNB-75 CNS 51.1% | SNB-19 CNS 85.7% | U251 CNS 45.8% | PC-3 prostate 40.1% | LOX IMVI melanoma 21.4% | SK-MEL-28 melanoma 65.9% | SK-MEL-2 melanoma 55.6% | EKVX NSCLC 74% | SN12C renal 63.5% | UO-31 renal 38.8% | TK-10 renal 81.5% | ACHN renal 48.2% | CAKI-1 renal 43.8% | A498 renal 110% | CCRF-CEM leukemia 62.7% | MOLT-4 leukemia 63%
active: SK-MEL-5 melanoma -10.5% | UACC-62 melanoma -7.92%
